# Experimental data reported in PubChem BioAssay (NCI).
# This is part of a sample that, as a whole, favours compounds with a hit. Of some 79,000 tested, about 15% had one in any assay. Values without a mark were called inactive. Calls of active or inactive are those of the source. No stated cut-off is given here; in the data, active means growth inhibition above about 70%; inactive means the rest.
# Assays:
# [1] = NCI Yeast Anticancer Drug Screen. Data for the rad50 strain (AID 155);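 further: 0% = growth of vehicle-only cultures of the same strain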; settings: S. cerevisiae rad50 strain growth inhibition; at 50.0 µM; active compounds read high
# Summary of the method: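 Cells are treated with compound, grown, and their growth is then scored against vehicle-only cultures of the same repair-deficient yeast strain.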
# [2] = NCI Yeast Anticancer Drug Screen. Data for the mec2-1 strain (AID 157); settings: S. cerevisiae mec2-1 strain, at 50.0 µM, active compounds read high
# Summary of the method: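 Growth inhibition is read against vehicle-treated controls after compound exposure of the mec2-1 yeast strain, which is defective in DNA damage repair or cell cycle control.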
# [3] = NCI Yeast Anticancer Drug Screen. Data for the sgs1 mgt1 strain (AID 161);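 further: 0% = growth of cultures given vehicle only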; settings: S. cerevisiae sgs1 mgt1 strain, at 50.0 µM, active compounds read high
# Summary of the method: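 Compounds are added to genetically altered yeast, and growth is compared with cultures given vehicle alone to give percent inhibition.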
# [4] = NCI Yeast Anticancer Drug Screen. Data for the cln2 rad14 strain (AID 165);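 further: 0% = growth equal to vehicle treated cultures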; settings: S. cerevisiae cln2 rad14 strain, at 50.0 µM, active compounds read high
# Summary of the method: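 Growth inhibition, relative to vehicle-treated controls, is the read-out. The test organism is a yeast strain with defined genetic alterations, cln2 rad14.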
# [5] = NCI Yeast Anticancer Drug Screen. Data for the bub3 strain (AID 167); settings: S. cerevisiae bub3 mutant strain, at 50.0 µM, active compounds read high
# Summary of the method: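 Part of a panel of yeast mutants defective in DNA damage repair or cell cycle regulation. Each strain is grown with compound, and inhibition is calculated relative to solvent-treated cultures.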
# [6] = NCI Yeast Anticancer Drug Screen. Data for the mlh1 rad18 strain (AID 175); settings: S. cerevisiae mlh1 rad18 strain growth inhibition; at 50.0 µM; active compounds read high
# Summary of the method: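 Cells of a genetically altered yeast strain, deficient in DNA damage repair, were treated with compound. Their growth was then compared with that of vehicle-treated cultures to give inhibition.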
SMILES,growth inhibition [1],growth inhibition [2],growth inhibition [3],growth inhibition [4],growth inhibition [5],growth inhibition [6] [%]
CC(c1ccc(O)cc1)c1cc2c(cc1OCCO)OCO2 (centres undefined),99.3% (active),99% (active),99.4% (active),99.3% (active),99.5% (active),–
COc1cc(C)n2nnnc2n1,9.5%,-6.2%,0.2%,-15.8%,1.3%,–
COc1ccc(N=C(C)c2c(O)n(-c3ccccc3)[nH]c2=O)cc1,98.8% (active),97.5% (active),99.2% (active),99.1% (active),98.8% (active),–
COC(=O)/C=C(C)/C=C/c1cc(C(C)=O)c(C)o1,-2.25%,-2.95%,7.85%,-12.3%,29.6%,–
CCOC(=O)N1c2ccccc2S(=O)(=O)c2ccccc21,40.5%,-10.3%,-26.4%,-16.1%,-22.9%,–
C1CSC(Sc2nc(SC3=NCCS3)nc(SC3=NCCS3)n2)=N1,-22%,-10.7%,-10%,-30.3%,-31.2%,–
Oc1ccc2ccccc2c1C(c1ccccc1)N1CCOCC1 (centres undefined),-2.5%,-11%,-5.9%,-24.7%,-12.4%,–
CN(C)CCN1CCCN(C)CC1,-14.9%,-13.8%,-4.25%,-17.2%,-25.3%,–
CCO/C=C1/C(=O)N(C)c2c1c(=O)n(C)c(=O)n2C,-46.9%,-0.25%,-4.05%,-14.3%,-18.1%,–
Cc1c(Cl)cc(Cl)c(N)c1Cl,-4.4%,-13.7%,-18%,-5.3%,-16.1%,–
Nc1nnc2nc(CC(=O)Cc3ccccc3)c(CC(=O)Cc3ccccc3)nn12,0.3%,-5.55%,11.2%,-17.9%,10.7%,–
CC1=C(OCCCl)C2CC1C1C(=O)N(c3ccccc3)C(=O)C21 (centres undefined),-9.95%,-29.1%,-1.85%,-0.4%,-4.9%,–
CC(O)C1CCCCC1O (centres undefined),5.15%,-28.3%,-2.85%,-8.65%,-9.6%,–
CCCCCCCCCCCCCCCCCC1=NCC(C)O1 (centres undefined),4.6%,-14%,-0.35%,19.6%,13.3%,–
[O-][N+]1=C(c2ccccc2)C(c2ccccc2)C(c2ccccc2)O1 (centres undefined),-13.4%,1.05%,-2.4%,-6%,-19.1%,–
COc1ccc(-c2cn3c([nH]c(=O)c4cc(Br)ccc43)c2C#N)cc1,5.55%,-5.3%,-3.7%,-5.25%,2.2%,–
Cc1cc(Cl)ccc1OC(=O)NC1CCCCC1,-2.5%,24.4%,-2.35%,-13.5%,–,–
CCc1nc2c(N)ncnc2o1,-1.45%,-1.5%,-3.3%,-37.3%,-19.8%,–
CCOC(=O)C12CCCC1(O)N(NC(=O)OC(C)(C)C)C(C)=C2C(=O)OC (centres undefined),-7.85%,15.1%,-2.6%,-43.2%,0.35%,–
Cc1cc(C)c(Br)cc1C,4.9%,15%,5.8%,3.4%,3%,–
COc1ccc(Cl)cc1NC(=O)Oc1cc2ccccc2cc1C(=O)Nc1ccccc1,-9.4%,-8.05%,-21.4%,-25.1%,-3.25%,–
COc1nc(NC2OC(CO)C(O)C(O)C2O)c(C(C)=O)c(=O)n1C (centres undefined),12.2%,2.25%,24.1%,15.2%,-6.25%,–

SMILES,growth inhibition [1],growth inhibition [2],growth inhibition [3],growth inhibition [4],growth inhibition [5],growth inhibition [6] [%]
Brc1ccccc1-c1nc2ccccc2[nH]1,4.1%,-4.4%,4%,-63%,-6.1%,–
CC(=O)SC1CC2CCC1C2 (centres undefined),0.75%,-18.2%,-17.4%,9.95%,-19.7%,–
O=C(O)C#Cc1ccc(Cl)cc1,-20.1%,-23.8%,-17.6%,-9.05%,-24.4%,–
N#CC(C(=O)C(=O)Nc1cccc(C(F)(F)F)c1)c1c(Cl)cccc1Cl (centres undefined),10.1%,11.6%,17.1%,-35%,-1.7%,–
CCC1(C#N)OC1C (centres undefined),26.9%,-24.1%,23.1%,10.8%,5.15%,–
CC(=O)N(CCCCNC(=O)C(F)(F)F)CCCNC(=O)C(F)(F)F,2.7%,-6.5%,6.55%,5.15%,-26.8%,–
CN(C)CC1CCC2=C(C1=O)C(c1ccccc1)C1=C(CCC(CN(C)C)C1=O)O2 (centres undefined),1.55%,2.1%,-1.7%,13.4%,4.3%,–
CCSCN1CCN(CSCC)CC1,1.35%,1.15%,3.5%,27.5%,-11.9%,–
Nc1ccc2ccc(NS(=O)(=O)N3CCCCC3)cc2c1,31.8%,46.9%,43.1%,52.6%,18.5%,–
COC1(c2ccc(C)cc2)c2cccc3cccc(c23)C1(O)c1ccc(C)cc1 (centres undefined),18.6%,15.6%,12%,21.6%,-4.15%,–
COc1cc2oc3cc(=O)cc4oc(-c5ccccc5)cc(c2c2c1CCC(c1ccccc1)O2)c43 (centres undefined),6.75%,7.9%,-17.4%,3.6%,-8.7%,–
CCN(CC)C(CC(=O)c1ccccc1)C(=O)c1ccccc1 (centres undefined),23.9%,16.5%,13.2%,-10%,13.3%,–
COc1cc([C@@H]2c3cc4c(cc3[C@H](O)[C@H]3COC(=O)[C@@H]23)OCO4)cc(OC)c1OC,2.55%,4.2%,1.2%,5.7%,7.15%,–
Oc1ccc(-c2ccc(O)cc2O)c(O)c1,-1.45%,-20.9%,-1.85%,7.45%,0.35%,–
CCCOC(=O)CC(=O)OCC,6%,17.2%,-4.95%,-11.8%,-7.15%,–
C/C(CC(=O)Nc1ccc(NC(=O)C/C(C)=N\NC(N)=O)cc1)=N/NC(N)=O,3.5%,-23.9%,-4.65%,11.1%,-14.1%,–
C=C1CCCCCCCCC/C=C/1SCCCSC,5.6%,26.4%,-31.6%,-17.9%,-19%,–
Cc1cc(C)cc(Sc2c([N+](=O)[O-])ncn2C)c1,7.65%,19.3%,-16.7%,21.1%,29.2%,39.7
CC(C)N1COC(c2ccccc2)C1 (centres undefined),6.05%,0.35%,-19.1%,-17.9%,-24.9%,-26.1
NCCN1CCOCC1,7.95%,-3%,-11.9%,3.45%,-5.25%,7.8
O=[N+]([O-])c1cccc(CO)c1,-9.75%,17.1%,-1.15%,8.6%,-7.35%,-5.7
O=C1Cc2ccccc2C(=O)N1,23%,22.3%,27.3%,7.4%,4.8%,16.4
